Where “and” joins values, the source holds several entries; their conditions need not be identical. Equal values may be shown once. Screen size: about 5,500 compounds; about 2,000 (36%) were called active. About 18% were inconclusive and are not listed. Rule as the data show it: active = normalized growth mostly below about 0.91 (no sharp cut-off); inconclusive = no clear call, values can overlap the other calls; inactive = mostly above about 0.92. Some of the results follow.
Assay: chemical genetic growth profiling, strain panel (AID 1159580);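 also: tested at 20 µM; growth read once vehicle control cultures reached saturation at 30 °C; 1 = growth at the plate median or of vehicle wells; lower values mean less growth of the strain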
Details: S. cerevisiae deletion strains, growth OD

Measured: normalized growth

C[C@H]1O[C@@H](O[C@H]2[C@@H](O)C[C@H](O[C@H]3[C@@H](O)C[C@H](O[C@H]4CC[C@]5(C)C6CC[C@]7(C)[C@@H](C8=CC(=O)OC8)CC[C@]7(O)C6CC[C@@H]5C4)O[C@@H]3C)O[C@@H]2C)C[C@H](O)[C@@H]1O (some centres not stated)
active: locus YGL253W, strain hxk2, stronger effect = lower value 0.761
inactive: locus YAL021C, strain ccr4, stronger effect = lower value 0.984 | locus YAL026C, strain drs2, stronger effect = lower value 0.965 | locus YAL030W, strain snc1, stronger effect = lower value 0.964 | locus YBL061C, strain skt5, stronger effect = lower value 0.975 | locus YBR009C, strain hhf1, stronger effect = lower value 0.968 | locus YBR021W, strain FUR4, stronger effect = lower value 0.968 | locus YBR023C, strain chs3, stronger effect = lower value 0.957 | locus YBR171W, strain sec66, stronger effect = lower value 0.98 | locus YBR229C, strain ROT2, stronger effect = lower value 0.982 | locus YBR231C, strain swc5, stronger effect = lower value 0.979 | locus YBR279W, strain paf1, stronger effect = lower value 0.967 | locus YCL011C, strain gbp2, stronger effect = lower value 0.951 | locus YCL016C, strain dcc1, stronger effect = lower value 0.921 | locus YCL029C, strain bik1, stronger effect = lower value 0.976 | locus YCL061C, strain MRC1, stronger effect = lower value 1.01 | locus YCL069W, strain vba3, stronger effect = lower value 0.969 | locus YCR088W, strain abp1, stronger effect = lower value 0.99 | locus YDL005C, strain med2, stronger effect = lower value 1.01 | locus YDL035C, strain GPR1, stronger effect = lower value 1.03 | locus YDL040C, strain nat1, stronger effect = lower value 0.975 | locus YDL074C, strain BRE1, stronger effect = lower value 0.982 | locus YDL101C, strain DUN1, stronger effect = lower value 0.987 | locus YDL134C, strain PPH21, stronger effect = lower value 1.02 | locus YDL185W, strain tfp1, stronger effect = lower value 1 | locus YDL192W, strain arf1, stronger effect = lower value 1 | locus YDR001C, strain nth1, stronger effect = lower value 0.968 | locus YDR069C, strain doa4, stronger effect = lower value 1.02 | locus YDR101C, strain arx1, stronger effect = lower value 1.01 | locus YDR137W, strain rgp1, stronger effect = lower value 0.976 | locus YDR159W, strain sac3, stronger effect = lower value 0.948 | locus YDR162C, strain NBP2, stronger effect = lower value 1.01 | locus YDR195W, strain ref2 1.03 | locus YDR297W, strain sur2, stronger effect = lower value 0.986 | locus YDR318W, strain mcm21, stronger effect = lower value 0.989 | locus YDR334W, strain swr1, stronger effect = lower value 0.983 | locus YDR335W, strain msn5, stronger effect = lower value 0.984 | locus YDR388W, stronger effect = lower value 0.986 | locus YDR392W, strain spt3, stronger effect = lower value 0.931 | locus YDR502C, strain sam2, stronger effect = lower value 0.993 | locus YEL003W, strain gim4, stronger effect = lower value 0.989 | locus YEL037C, strain rad23, stronger effect = lower value 0.976 | locus YEL061C, strain CIN8 (second series), stronger effect = lower value 0.971 | locus YEL061C, strain CIN8, stronger effect = lower value 0.999 | locus YER015W, strain faa2, stronger effect = lower value 0.977 | locus YER016W, strain bim1, stronger effect = lower value 0.98 | locus YER110C, stronger effect = lower value 0.989 | locus YER111C, strain swi4, stronger effect = lower value 0.969 | locus YER155C, strain BEM2 (second series), stronger effect = lower value 1.03 | locus YER155C, strain BEM2, stronger effect = lower value 0.988 | locus YER167W, strain BCK2, stronger effect = lower value 1 | locus YFR010W, strain ubp6, stronger effect = lower value 1 | locus YGL078C, strain dbp3, stronger effect = lower value 0.983 | locus YGL086W, strain mad1, stronger effect = lower value 1.02 | locus YGL167C, strain pmr1, stronger effect = lower value 1 | locus YGL173C, strain kem1, stronger effect = lower value 0.972 | locus YGL227W, strain vid30, stronger effect = lower value 0.989 | locus YGL240W, strain doc1, stronger effect = lower value 1.05 | locus YGL248W, strain PDE1, stronger effect = lower value 0.959 | locus YGR135W, strain pre9, stronger effect = lower value 0.965 | locus YGR252W, strain gcn5, stronger effect = lower value 0.967 | locus YHR013C, strain ard1, stronger effect = lower value 0.984 | locus YHR027C, strain rpn1, stronger effect = lower value 0.996 | locus YHR030C, strain SLT2, stronger effect = lower value 1 and 1.02 | locus YHR079C, strain IRE1 (second series), stronger effect = lower value 0.982 | locus YHR079C, strain IRE1, stronger effect = lower value 1.03 | locus YHR094C, strain hxt1, stronger effect = lower value 0.978 | locus YHR129C, strain ARP1, stronger effect = lower value 1 | locus YHR142W, strain chs7, stronger effect = lower value 0.926 | locus YHR200W, strain rpn10, stronger effect = lower value 0.999 | locus YIL066C, strain RNR3, stronger effect = lower value 0.993 | locus YIL073C, strain SPO22, stronger effect = lower value 0.936 | locus YIL125W, strain kgd1, stronger effect = lower value 0.985 | locus YIR030C, strain dcg1, stronger effect = lower value 0.976 | locus YJL092W, strain hpr5, stronger effect = lower value 0.981 | locus YJL095W, strain BCK1 (second series), stronger effect = lower value 0.991 | locus YJL095W, strain BCK1, stronger effect = lower value 0.953 and 1.05 | locus YJL115W, strain asf1, stronger effect = lower value 0.965 | locus YJL129C, strain trk1, stronger effect = lower value 0.988 | locus YJL134W, strain LCB3, stronger effect = lower value 0.995 | locus YJL154C, strain vps35, stronger effect = lower value 0.979 | locus YJL164C, strain tpk1, stronger effect = lower value 0.962 | locus YJL166W, strain qcr8, stronger effect = lower value 1.03 | locus YJL168C, strain set2, stronger effect = lower value 0.981 | locus YJL187C, strain SWE1 (second series), stronger effect = lower value 0.974 | locus YJR043C, strain POL32, stronger effect = lower value 1.04 | locus YJR066W, strain TOR1, stronger effect = lower value 0.958 | locus YKL009W, strain mrt4, stronger effect = lower value 0.978 | locus YKL068W, stronger effect = lower value 0.989 | locus YKL085W, strain MDH1 (second series), stronger effect = lower value 0.963 | locus YKL085W, strain MDH1, stronger effect = lower value 0.963 | locus YKL160W, strain elf1, stronger effect = lower value 0.985 | locus YKR001C, strain vps1, stronger effect = lower value 0.976 | locus YKR026C, strain gcn3, stronger effect = lower value 0.977 | locus YKR091W, strain srl3, stronger effect = lower value 0.967 | locus YLL001W, strain dnm1, stronger effect = lower value 0.989 | locus YLL026W, stronger effect = lower value 0.977 | locus YLL041C, strain sdh2, stronger effect = lower value 0.981 | locus YLR027C, strain aat2, stronger effect = lower value 0.979 | locus YLR039C, strain RIC1, stronger effect = lower value 0.999 | locus YLR058C, strain SHM2, stronger effect = lower value 0.978 | locus YLR102C, strain apc9, stronger effect = lower value 0.979 | locus YLR113W, strain HOG1, stronger effect = lower value 1.03 | locus YLR221C, strain rsa3, stronger effect = lower value 0.954 | locus YLR258W, strain gsy2, stronger effect = lower value 0.96 | locus YLR262C, strain YPT6 (second series), stronger effect = lower value 0.997 | locus YLR262C, strain YPT6, stronger effect = lower value 0.992 | locus YLR268W, strain sec22, stronger effect = lower value 0.988 | locus YLR320W, strain mms22, stronger effect = lower value 0.928 | locus YLR330W, strain CHS5, stronger effect = lower value 1 | locus YLR342W, strain FKS1 (second series), stronger effect = lower value 1.04 | locus YLR342W, strain FKS1, stronger effect = lower value 1 | locus YLR357W, strain rsc2, stronger effect = lower value 1.07 | locus YLR370C, strain arc18, stronger effect = lower value 0.956 | locus YLR371W, strain rom2, stronger effect = lower value 0.98 | locus YLR384C, strain iki3, stronger effect = lower value 0.954 | locus YLR418C, strain cdc73, stronger effect = lower value 0.928 | locus YML016C, strain PPZ1, stronger effect = lower value 1 | locus YML032C, strain rad52, stronger effect = lower value 0.996 | locus YML120C, strain ndi1, stronger effect = lower value 0.992 | locus YML124C, strain tub3, stronger effect = lower value 0.975 | locus YMR058W, strain fet3, stronger effect = lower value 1 | locus YMR078C, strain ctf18, stronger effect = lower value 0.967 | locus YMR125W, strain sto1, stronger effect = lower value 0.997 | locus YMR129W, stronger effect = lower value 0.973 | locus YMR205C, strain PFK2, stronger effect = lower value 0.924 | locus YMR223W, strain ubp8, stronger effect = lower value 0.966 | locus YMR231W, strain pep5, stronger effect = lower value 0.992 | locus YMR307W, strain GAS1, stronger effect = lower value 1.1 | locus YNL067W, strain RPL9B, stronger effect = lower value 0.981 | locus YNL071W, strain lat1, stronger effect = lower value 0.979 | locus YNL153C, strain GIM3, stronger effect = lower value 0.983 | locus YNL183C, strain NPR1, stronger effect = lower value 0.984 | locus YNL209W, strain ssb2, stronger effect = lower value 0.977 | locus YNL233W, strain BNI4, stronger effect = lower value 0.977 | locus YNL248C, strain rpa49, stronger effect = lower value 0.979 | locus YNL250W, strain rad50, stronger effect = lower value 0.997 | locus YNL271C, strain bni1, stronger effect = lower value 0.973 | locus YNL298W, strain CLA4, stronger effect = lower value 0.984 | locus YNL307C, strain MCK1, stronger effect = lower value 0.978 | locus YNL322C, strain KRE1 (second series), stronger effect = lower value 0.972 | locus YNR049C, strain mso1, stronger effect = lower value 0.977 | locus YNR052C, strain pop2, stronger effect = lower value 0.999 | locus YOL006C, strain TOP1, stronger effect = lower value 0.896 | locus YOL012C, strain htz1 0.968 | locus YOL147C, strain pex11, stronger effect = lower value 0.984 | locus YOR001W, strain rrp6, stronger effect = lower value 1.03 | locus YOR061W, strain CKA2, stronger effect = lower value 0.994 | locus YOR069W, strain VPS5, stronger effect = lower value 0.994 | locus YOR070C, strain gyp1, stronger effect = lower value 0.968 | locus YOR080W, strain dia2, stronger effect = lower value 0.982 | locus YOR083W, strain WHI5, stronger effect = lower value 0.967 | locus YOR106W, strain vam3, stronger effect = lower value 1 | locus YOR136W, strain idh2, stronger effect = lower value 0.985 | locus YOR144C, strain elg1, stronger effect = lower value 0.985 | locus YOR184W, strain ser1, stronger effect = lower value 0.963 | locus YOR231W, strain MKK1, stronger effect = lower value 1.01 | locus YOR265W, strain rbl2, stronger effect = lower value 0.988 | locus YOR270C, strain vph1, stronger effect = lower value 0.89 | locus YOR290C, strain snf2, stronger effect = lower value 0.944 | locus YOR316C, strain cot1, stronger effect = lower value 0.977 | locus YPL051W, strain arl3, stronger effect = lower value 1.01 | locus YPL078C, strain atp4, stronger effect = lower value 1.02 | locus YPL106C, strain sse1, stronger effect = lower value 0.989 | locus YPL240C, strain hsp82, stronger effect = lower value 0.999 | locus YPL241C, strain CIN2, stronger effect = lower value 1 | locus YPL256C, strain CLN2, stronger effect = lower value 1.02 | locus YPR119W, strain clb2, stronger effect = lower value 0.981 | locus YPR141C, strain kar3, stronger effect = lower value 0.953 | locus YPR163C, strain tif3, stronger effect = lower value 0.981 | locus YPR167C, strain met16, stronger effect = lower value 0.989 | strain wtn01, stronger effect = lower value 1

From PubChem BioAssay AID1159580 (chemical genetic matrix, 2015)
